# CBX7 inh: inhibitors of human CBX7 binding to H3K27me3 peptide. O95931. AlphaScreen His6-CBX7 / biotin-H3K27me3 peptide binding; stronger effect = lower value. normalised signal (fraction of DMSO) (concentration not given with the values). actives 1.1% (n = 66,000). AID 1224903; in the data active means normalised signal below about 0.5
# Target sequence (O95931 whole entry, looked up): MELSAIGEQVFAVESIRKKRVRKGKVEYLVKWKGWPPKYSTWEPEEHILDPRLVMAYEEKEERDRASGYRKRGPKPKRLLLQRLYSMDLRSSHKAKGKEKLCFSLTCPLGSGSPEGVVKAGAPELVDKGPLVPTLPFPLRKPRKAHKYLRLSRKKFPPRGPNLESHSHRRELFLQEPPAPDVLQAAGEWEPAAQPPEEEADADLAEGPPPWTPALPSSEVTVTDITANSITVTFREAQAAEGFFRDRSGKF
# * marks the source's active call; other numbers are inactive results. This is one part of a sample in which hits are shown more often than they occur.
SMILES,CBX7 inh
COc1ccc(CN(C)CCc2ccccn2)cc1,0.69
CCOC(=O)c1cnc2c(C)cc(C)cc2c1Nc1ccc(N2CCCCC2)cc1,0.28*
Cc1ccc(-c2nc(C(=O)NCCN3CCOCC3)c(C)o2)cc1,1.1
COCCCNc1ncnc2ccccc12,1
O=C(c1nn2c(c1Cl)NC(c1ccco1)CC2C(F)(F)F)N1CCN(c2ccc(F)cc2)CC1 (stereo not given),0.95
Nc1nonc1-n1nnc(C(=O)O)c1CSc1nc2ccccc2o1,0.018*
COCCN1Cc2cccc(C(=O)NCc3ccc(C)cc3)c2C1=O,1
COC(=O)c1ccc(C(=O)NCCc2c(C)[nH]c3ccc(OCc4ccccc4)cc23)cc1,0.82
Cc1ccc(CNC(=O)c2cnn3c(C)c(Cc4ccc(C)cc4)c(C)nc23)cc1,0.97
COC(=O)c1c[nH]n2c(NC3CCCC3)c(-c3cccc(Br)c3)nc12,0.73
Cc1ccc2c(c1)Oc1cc([N+](=O)[O-])cc(Oc3ccccc3C)c1C(=O)N2,0.049*
COc1ccc(-c2nn(C)c3sc(C(=O)Nc4ccc5c(c4)OCO5)cc23)cc1OC,0.77
CC1CCN(c2nc3ccc(C(=O)N4CCc5ccccc5C4)cc3s2)CC1,1.1
CCOCCCNC(=O)c1ccc2nc(-c3cccs3)c(-c3cccs3)nc2c1,1
COc1ccc(CN2CC(C(=O)NCc3ccc(F)cc3)CC2=O)cc1 (stereo not given),1.1
CCCCOc1ccc(C(=O)Nc2nc3c(s2)Cc2cc(OC)ccc2-3)cc1,1
CCOc1ccc(Nc2nc(-c3c(C)nc4ncccn34)cs2)cc1,0.88
CCN(CC)c1ccc(Nc2nc(-c3c(C)nc4ccccn34)cs2)cc1,0.076*
COc1ccc(-c2nnc(NC(=O)c3ccc(S(=O)(=O)N(C)C)cc3)o2)c(OC)c1,0.58
CCOC(=O)c1c(NC(=O)COc2ccccc2C(C)(C)C)sc2c1CCC(C)C2 (stereo not given),1.2
COc1cc2c(=O)c(S(=O)(=O)c3ccc(F)cc3)cn(CC(=O)Nc3ccccc3)c2cc1OC,1
CCOc1ccc(CNc2ccc3c(c2)ncn3C)cc1,0.69
CC(C)C(=O)NC(c1cccs1)c1cc(Cl)c2cccnc2c1O (stereo not given),0.64
COc1ccc(N2CCC(CNS(=O)(=O)c3cccc(Cl)c3)C2)cc1 (stereo not given),0.47*
CCOc1ccc(NC(=O)c2cc(-c3ccccc3)nc3ccc(C)cc23)cc1,1
SMILES,CBX7 inh
Cc1cc2ncn(CC(O)COc3ccc(C(C)C)cc3)c2cc1C (stereo not given),0.71
C=CCN1C(=O)c2ccccc2Sc2ccc(C(=O)N3CCN(Cc4ccccc4)CC3)cc21,0.88
COCCCNC(=O)c1ccc2c(c1)N(Cc1ccc(F)cc1Cl)C(=O)CS2,1
NC(=O)COc1ccc(Nc2nnc(-c3ccc(Cl)cc3)c3ccccc23)cc1,0.91
CCOc1ccccc1Nc1nc(-c2c(C)nc3sccn23)cs1,1
Cc1ccc(NC(=O)Cn2cc(S(=O)(=O)c3ccc(F)cc3)c(=O)c3ccccc32)c(C)c1,0.86
CCc1ccccc1Nc1nc(-c2ccccc2)cs1,0.93
COc1ccc(-c2csc(NC(=O)c3ccc(Oc4ccccc4)cc3)n2)c(OC)c1,0.83
COc1cc(OC)cc(-c2cc3nc(C)c(CCC(=O)Nc4ccccc4C)c(C)n3n2)c1,0.92
CCOC(=O)c1cnc2ccc(C)cc2c1Nc1ccc(N2CCCCC2)cc1,0.28*
COc1ccc2c(c1)c(=O)c(S(=O)(=O)c1ccc(C)cc1)cn2CC(=O)Nc1ccc(Cl)cc1,1
O=C1c2ccccc2C(=O)N1c1cccc(-c2csc(Nc3ccc(Oc4ccccc4)cc3)n2)c1,0.74
Cc1ccc(-c2nc(-c3ccc(F)cc3)[nH]c2-c2ccccc2)cc1C,0.96
CC(C)CCNC(=O)c1ccc2c(c1)N(Cc1ccc(F)cc1)CCS2,0.94
Cc1nc(C)c(-c2csc(Nc3ccccc3)n2)s1,0.48*
Fc1ccc(-c2[nH]c(-c3cccs3)nc2-c2ccccc2)cc1,0.89
CN(Cc1ccccc1)c1oc(COc2ccc(Cl)cc2)nc1C#N,0.48*
CCc1nc(C)ccc1OCC(=O)NCCCN(C)C,0.48*
CCOC(=O)c1cnc2ccc(C)cc2c1Nc1ccc(OCC)cc1,0.93
Cc1ccc(C(NC(=O)CCc2ccccc2)c2ccc3cccnc3c2O)cc1 (stereo not given),0.071*
Cc1onc(-c2ccccc2Cl)c1C(=O)Nc1cc(F)c(F)c(F)c1,1.1
CCCn1cnc2cc(NCc3ccccc3OC)ccc21,0.58
CC(=O)C12c3ccccc3C(c3ccccc31)C1C(=O)N(c3ccccc3C)C(=O)C12 (stereo not given),0.99
Cc1ccc(-c2cc(-c3ccc(F)cc3)n3ncnc3n2)cc1,0.86
CCCN1CCCc2cc(CN(CCCN3CCOCC3)C(=O)Nc3ccc(OCC)cc3)ccc21,0.72
SMILES,CBX7 inh
Cc1nc2c(-c3ccccc3)c(C)nn2c(C)c1CCC(=O)NC(C)c1cccs1 (stereo not given),1.2
COc1ccccc1-n1c(-c2ccc(C)cc2)cc2c1CC(C)(C)CC2=O,0.32*
O=C(CNC1CCCCC1)Nc1c2c(nc3c1CCC3)CCC2,0.57
N#Cc1nc(COc2ccc(F)cc2)oc1N1CCCCC1,0.42*
O=C(O)c1ccc(Nc2nc(-c3ccccn3)cs2)cc1,0.18*
O=C(O)CCCC(=O)N1CCc2cc(S(=O)(=O)NC3CCCc4ccccc43)ccc21 (stereo not given),1.2
CC(C)=CCc1c2c(c3oc(-c4ccc(O)cc4)cc(=O)c3c1O)C=CC(C)(C)O2,0.95
COCc1nnc(NC(=O)c2ccc(S(=O)(=O)N(C)C3CCCCC3)cc2)o1,0.16*
Cc1ccn2c(NC(=O)c3ccc(Cl)cc3)c(-c3ccccc3)nc2c1,0.94
Cc1ccc(-c2nnc(Nc3cccc(O)c3)c3ccccc23)cc1S(=O)(=O)NC(C)(C)C,0.4*
Cc1c(C(=O)NCc2ccc(F)cc2)sc2ncn(CC(=O)N3CCCC(C)C3)c(=O)c12 (stereo not given),1
Cc1c(Cl)cccc1Nc1nc(-c2cccnc2)cs1,0.88
Cc1ccc(NC(=O)c2cc(-c3cccc(Cl)c3)on2)cc1,1
O=C(Nc1nc(-c2ccncc2)cs1)c1ccc(S(=O)(=O)N2CCCCC2)cc1,1
Cc1ccc(C2C(=O)N(C3CCC(C)CC3)CC(=O)N2CCc2ccc(Cl)cc2)cc1 (stereo not given),0.79
Cc1ccc(-n2ncc3c(NCc4ccccn4)ncnc32)c(C)c1,0.12*
CCN1C(=O)c2ccccc2S(=O)c2ccc(C(=O)N3CCc4ccccc43)cc21 (stereo not given),1
COc1ccc(-c2cc3ccccc3n2CC(O)CNc2ccc(C(C)C)cc2)cc1 (stereo not given),0.82
CCCCN(CCCC)S(=O)(=O)c1ccc(C(=O)Nc2nc3c(s2)COc2ccccc2-3)cc1,0.96
O=C(Nc1cccc(C(F)(F)F)c1)C1CC(c2ccc(F)cc2)=NO1 (stereo not given),1.1
COc1ccc(NC(=O)CSc2nc(-c3cccc(F)c3)[nH]c2-c2ccccc2)cc1,0.84
COC(=O)c1c[nH]n2c(=O)c(Cc3cccc(C)c3)c(C)nc12,1.1
O=C(CCCN1C(=O)c2cccnc2C1=O)NC(c1ccccc1)c1ccccc1,1.1
C=CCN1C(=O)C(O)(CC(=O)c2cccnc2)c2cc(Br)ccc21 (stereo not given),0.97
Clc1ccc(Nc2c(-c3ccccn3)nc3cnccn23)cc1,0.8
O=C(CC(C(=O)N1CCc2ccccc21)n1ccnc1)NCCCN1CCOCC1 (stereo not given),0.99

# Source: PubChem (Bradner/Qi Labs at DFCI)
